Experiments:
Type in all cases: functional
[1] = tested on: Plasmodium falciparum; experiment: GSK_TCMDC: Inhibition of Plasmodium falciparum 3D7 in whole red blood cells, using parasite LDH activity as an index of growth. Test compounds present at 2uM
[2] = tested on: Plasmodium falciparum; experiment: GSK_TCMDC: Inhibition of Plasmodium falciparum Dd2 in whole red blood cells, using parasite LDH activity as an index of growth. Test compounds present at 2uM
[3] = tested on: HepG2; experiment: GSK_TCMDC: Percent inhibition of human HepG2 cell line. Test compounds present at 10uM.

SMILES | Inhibition [1] [%] | Inhibition [2] [%] | Inhibition [3] [%]
CCCCCCCC1CC(CC(=O)Nc2ccnc3ccc(OC)cc23)CN1 (stereo not given) | 90 | 58 | 22
COc1ccc(CCNCC(O)c2cccc(Br)c2)c(Cl)c1OC.Cl (stereo not given) | 87 | 70 | 18
CC(C)(C)C(Cn1ccnc1)NCc1c[nH]nc1-c1ccc(-c2ccccc2)cc1 (stereo not given) | 98 | 69 | 15
CC1CCN(CC[C@H]2CCCN2S(=O)(=O)c2cccc(NC(=O)c3ccc(-c4ccccc4)cc3)c2)CC1 | 87 | 36 | 38
Cc1cc(C(=O)OCC(=O)Nc2c(C)n(C)n(-c3ccccc3)c2=O)c(C)n1-c1ccc(F)cc1 | 100 | 99 | 0
